Test results reported in PubChem BioAssay.
Active and inactive are the calls of the source.

What was measured:
[1] = system: Plasmodium falciparum Sir2 (PF13_0152, Sir2A); assay: Plasmodium falciparum Sir2A binding compounds – biochemical, small-molecule microarray, 635 nm fluorescence, primary screen (AID 1098); settings: fluorescence 635 nm, higher = more signal;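 also: score merges spot fluorescence intensity with its signal-to-noise ratio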
[2] = probe aDKK1 binding to arrayed compounds – biochemical, biotinylated probe, 635/667 nm fluorescence, primary screen (AID 1099); settings: small-molecule microarray, higher = more signal;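 also: score merges 667nm spot fluorescence with signal to noise across triplicate slides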
[3] = probe aCHRDL2 binding to arrayed compounds – biochemical, biotinylated probe, 635/667 nm fluorescence, primary screen (AID 1100); settings: small-molecule microarray, higher = more signal
[4] = change in splice reporter luminescence, either direction, cell-based, HEK293, spliceosome inhibition project, primary screen (AID 1101); settings: HEK293 splicing luciferase reporter, 24 h, higher = more signal, called active from +8 up or from −8 down;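 also: HEK293 cells carrying a splicing-competent luciferase reporter gene; test concentration not given here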
[5] = molecular target: Fibroblast growth factor 10 (Homo sapiens) (UniProt O15520); assay: compounds binding fibroblast growth factor 10 – biochemical, small-molecule microarray, 635 nm fluorescence, primary screen (AID 1102); settings: FGF10 binding, fluorescence 635 nm, higher = more signal
[6] = system: glycogen synthase kinase-3 (GSK3A per assay name; protocol says GSK3B); assay: compounds binding glycogen synthase kinase-3 – biochemical, small-molecule microarray, 635 nm fluorescence, GSK3A, primary screen (AID 1103); settings: fluorescence 635 nm, higher = more signal; also: the record names both GSK3A and GSK3B
[7] = molecular target: Epidermal growth factor receptor (Homo sapiens) (UniProt P00533); assay: compounds binding epidermal growth factor receptor – biochemical, small-molecule microarray, 635 nm fluorescence, primary screen (AID 1104); settings: EGFR binding, higher = more signal;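 also: score merges 667 nm emission intensity with spot signal to noise over triplicate slides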
[8] = molecular target: Follistatin-related protein 3 (Homo sapiens) (UniProt O95633); assay: compounds binding follistatin-related protein 3 – biochemical, small-molecule microarray, 635 nm fluorescence, primary screen (AID 1105); settings: FSTL3 binding, higher = more signal;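 also: score merges emission near 667 nm and signal to noise per printed spot across three slides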
[9] = molecular target: Dickkopf-related protein 1 (Homo sapiens) (UniProt O94907); assay: small molecules binding DKK1 protein – biochemical, small-molecule microarray, 635 nm fluorescence scan, primary screen (AID 1106); settings: higher = more signal;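 also: score merges emission near 667 nm with signal to noise over three replicate slides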
[10] = system: Inhibin beta A chain (activin A); assay: small molecules binding activin A – biochemical, small-molecule microarray, 635 nm fluorescence scan, primary screen (AID 1107); settings: INHBA, higher = more signal;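 also: mouse activin A protein probed at 4.33 µg/mL on printed slides; score merges bound-protein fluorescence near 667 nm with spot signal-to-noise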
[11] = system: Human papillomavirus type 1a protein E7 (residues 44-93); assay: small molecules binding HPV E7 44-93 – biochemical, small-molecule microarray, residues 44-93, 635 nm fluorescence, primary screen (AID 1108); settings: fluorescence 635 nm, higher = more signal;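 also: E7 fragment applied at 1 µg/mL in TBST for 1 h at 4 C; score combines spot fluorescence with its signal to noise ratio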
[12] = hepatitis C replication reporter changes, two-sided – Huh7 cells, luciferase reporter, HCV replication inhibitor project, primary screen (AID 1109); settings: Huh7 HCV replicon luciferase reporter, 48 h; higher = more signal;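 also: huh7 hepatoma cells harbouring a luciferase neomycin HCV replicon reporter; luciferase luminescence as measure of HCV replicon replication; test concentration not given here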
[13] = molecular target: Left-right determination factor 2 (Homo sapiens) (UniProt O00292); assay: small molecules binding LEFTY2 protein – biochemical, small-molecule microarray, 635 nm fluorescence scan, primary screen (AID 1110); settings: higher = more signal
[14] = molecular target: Calmodulin-1 (Homo sapiens) (UniProt P0DP23); assay: small molecules binding calmodulin-1 with EGTA – biochemical, small-molecule microarray, Cy5-labelled CALM1, profiling panel (AID 1111); settings: Cy5-CALM1 binding fluorescence, higher = more signal;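 also: labelled calmodulin applied in Tris saline Tween buffer holding calcium plus EGTA and DTT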
[15] = molecular target: Calmodulin-1 (Homo sapiens) (UniProt P0DP23); assay: small molecules binding Ca-loaded calmodulin-1 – biochemical, small-molecule microarray, Cy5-labelled CALM1, plus calcium, artefact control for SMM control-protein annotation, profiling panel (AID 1112); settings: Cy5-CALM1 binding fluorescence, higher = more signal;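 also: score merges spot fluorescence with signal to noise from triplicate slides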
[16] = probe aWnt5a binding to arrayed compounds – biochemical, biotinylated probe, 635/667 nm fluorescence, primary screen (AID 1113); settings: small-molecule microarray, higher = more signal;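 also: score merges 667 nm fluorescence intensity with signal-to-noise per printed feature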
[17] = probe aShh binding to arrayed compounds – biochemical, biotinylated probe, 635/667 nm fluorescence, primary screen (AID 1114); settings: small-molecule microarray, higher = more signal;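 also: probe is biotin-labelled aShh protein from a stem cell growth factor screen; measures binding of labelled protein to compounds printed on the slide; score merges feature fluorescence at 667 nm with signal-to-noise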
[18] = probe aNog binding to arrayed compounds – biochemical, biotinylated probe, 635/667 nm fluorescence, primary screen (AID 1115); settings: small-molecule microarray, higher = more signal;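 also: probe is biotinylated aNog protein used at 0.15 µg/mL for 1 h at 4 C; z-score combines 667 nm fluorescence of each spot with its signal to noise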
[19] = molecular target: Torsin-1A-interacting protein 1 (Homo sapiens) (UniProt Q5JTV8); assay: compound microarray binding of lysate hLAP1 – cell lysate, small-molecule microarray, COS7 lysate, 635/667 nm fluorescence, primary screen (AID 1116); settings: 635 nm fluorescence, higher = more signal
[20] = molecular target: Alpha-bungarotoxin (Bungarus multicinctus) (UniProt P60615); assay: compounds binding labelled alpha-BTX control protein – biochemical, small-molecule microarray, Alexa647 label, 635/667 nm fluorescence, artefact control for SMM control protein annotation, profiling panel (AID 1117); settings: alpha-BTX-A647 binding fluorescence, higher = more signal
Chain of Alpha-bungarotoxin (Bungarus multicinctus) (P60615 whole entry, looked up): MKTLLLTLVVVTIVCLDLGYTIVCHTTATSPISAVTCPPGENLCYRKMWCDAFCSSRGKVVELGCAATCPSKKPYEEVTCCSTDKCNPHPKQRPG

Chain of Torsin-1A-interacting protein 1 (Homo sapiens) (Q5JTV8 whole entry, looked up): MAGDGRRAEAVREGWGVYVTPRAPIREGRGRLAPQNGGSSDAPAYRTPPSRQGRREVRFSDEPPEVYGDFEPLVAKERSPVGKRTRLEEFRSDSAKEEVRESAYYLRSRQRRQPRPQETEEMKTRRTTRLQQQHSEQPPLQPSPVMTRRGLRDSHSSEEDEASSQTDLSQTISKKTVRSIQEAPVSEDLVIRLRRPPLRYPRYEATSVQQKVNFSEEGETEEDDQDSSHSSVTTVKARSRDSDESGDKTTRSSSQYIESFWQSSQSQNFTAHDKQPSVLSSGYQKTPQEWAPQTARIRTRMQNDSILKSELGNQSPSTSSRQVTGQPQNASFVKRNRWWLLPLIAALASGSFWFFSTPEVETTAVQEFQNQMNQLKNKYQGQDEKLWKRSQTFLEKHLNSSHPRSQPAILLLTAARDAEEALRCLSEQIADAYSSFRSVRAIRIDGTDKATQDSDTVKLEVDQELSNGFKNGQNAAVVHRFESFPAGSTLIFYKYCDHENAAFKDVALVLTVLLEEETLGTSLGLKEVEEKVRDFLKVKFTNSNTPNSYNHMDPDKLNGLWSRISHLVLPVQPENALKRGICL
Chain of Dickkopf-related protein 1 (Homo sapiens) (O94907 whole entry, looked up): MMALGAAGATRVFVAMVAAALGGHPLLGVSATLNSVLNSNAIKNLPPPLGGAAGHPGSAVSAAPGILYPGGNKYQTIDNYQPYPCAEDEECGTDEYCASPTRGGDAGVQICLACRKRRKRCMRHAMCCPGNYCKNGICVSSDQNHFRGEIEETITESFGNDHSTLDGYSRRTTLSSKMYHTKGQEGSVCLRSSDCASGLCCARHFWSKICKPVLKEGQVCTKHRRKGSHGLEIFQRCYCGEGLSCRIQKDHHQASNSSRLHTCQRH
Chain of Follistatin-related protein 3 (Homo sapiens) (O95633 whole entry, looked up): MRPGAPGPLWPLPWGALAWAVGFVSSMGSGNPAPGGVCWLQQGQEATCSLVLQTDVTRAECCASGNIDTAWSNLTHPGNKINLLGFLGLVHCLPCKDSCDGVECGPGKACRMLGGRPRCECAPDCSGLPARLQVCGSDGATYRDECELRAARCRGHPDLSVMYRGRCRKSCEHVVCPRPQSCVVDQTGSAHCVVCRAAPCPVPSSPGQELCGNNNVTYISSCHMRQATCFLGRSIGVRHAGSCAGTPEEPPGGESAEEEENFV
Chain of Fibroblast growth factor 10 (Homo sapiens) (O15520 whole entry, looked up): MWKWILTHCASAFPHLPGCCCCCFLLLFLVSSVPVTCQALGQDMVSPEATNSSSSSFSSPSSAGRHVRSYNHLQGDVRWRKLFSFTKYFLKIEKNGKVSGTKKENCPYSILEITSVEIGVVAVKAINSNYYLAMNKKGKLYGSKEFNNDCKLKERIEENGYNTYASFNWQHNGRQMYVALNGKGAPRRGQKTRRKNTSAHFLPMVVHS
Chain of Left-right determination factor 2 (Homo sapiens) (O00292 whole entry, looked up): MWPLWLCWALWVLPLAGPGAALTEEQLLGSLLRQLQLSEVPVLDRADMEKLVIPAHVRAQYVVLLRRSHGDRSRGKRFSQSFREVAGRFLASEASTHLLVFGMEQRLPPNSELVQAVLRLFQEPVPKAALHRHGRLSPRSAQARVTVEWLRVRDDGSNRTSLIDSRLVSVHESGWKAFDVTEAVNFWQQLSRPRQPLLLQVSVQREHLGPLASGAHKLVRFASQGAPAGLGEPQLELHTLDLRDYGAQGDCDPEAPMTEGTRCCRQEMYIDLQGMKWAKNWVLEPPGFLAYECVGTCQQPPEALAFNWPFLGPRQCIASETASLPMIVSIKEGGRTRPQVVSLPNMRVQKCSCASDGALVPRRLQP
Chain of Epidermal growth factor receptor (Homo sapiens) (P00533 whole entry, looked up): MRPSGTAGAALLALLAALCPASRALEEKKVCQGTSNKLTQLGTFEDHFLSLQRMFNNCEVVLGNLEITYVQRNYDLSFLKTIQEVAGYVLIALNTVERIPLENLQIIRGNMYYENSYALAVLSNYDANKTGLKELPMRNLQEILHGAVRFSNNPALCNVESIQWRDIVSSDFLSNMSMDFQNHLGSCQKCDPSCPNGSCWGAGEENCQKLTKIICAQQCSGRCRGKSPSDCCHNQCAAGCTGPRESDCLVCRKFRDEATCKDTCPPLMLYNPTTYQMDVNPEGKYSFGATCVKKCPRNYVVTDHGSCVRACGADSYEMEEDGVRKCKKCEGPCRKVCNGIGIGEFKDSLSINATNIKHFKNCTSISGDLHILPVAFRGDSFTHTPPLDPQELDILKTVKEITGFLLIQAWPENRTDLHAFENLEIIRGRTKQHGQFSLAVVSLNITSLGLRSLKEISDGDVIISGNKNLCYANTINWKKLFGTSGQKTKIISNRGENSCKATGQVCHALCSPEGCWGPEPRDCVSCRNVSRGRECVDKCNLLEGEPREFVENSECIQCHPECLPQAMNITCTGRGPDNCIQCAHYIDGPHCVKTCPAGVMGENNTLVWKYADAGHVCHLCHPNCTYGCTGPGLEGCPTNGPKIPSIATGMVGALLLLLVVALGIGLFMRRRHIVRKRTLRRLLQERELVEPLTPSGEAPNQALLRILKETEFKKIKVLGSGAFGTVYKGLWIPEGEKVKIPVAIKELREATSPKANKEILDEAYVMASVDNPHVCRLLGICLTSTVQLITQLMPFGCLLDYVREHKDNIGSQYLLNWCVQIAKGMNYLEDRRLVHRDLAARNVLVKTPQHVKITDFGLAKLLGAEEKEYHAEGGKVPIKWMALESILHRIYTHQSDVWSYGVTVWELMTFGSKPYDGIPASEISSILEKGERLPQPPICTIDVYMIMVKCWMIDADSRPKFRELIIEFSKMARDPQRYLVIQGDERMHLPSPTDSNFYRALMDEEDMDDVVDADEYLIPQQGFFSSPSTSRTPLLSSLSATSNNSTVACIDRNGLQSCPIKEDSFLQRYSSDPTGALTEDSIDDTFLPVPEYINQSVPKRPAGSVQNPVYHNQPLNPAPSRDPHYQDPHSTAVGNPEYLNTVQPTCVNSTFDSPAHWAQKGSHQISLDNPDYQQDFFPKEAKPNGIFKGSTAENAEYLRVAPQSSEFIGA

SMILES	composite z-score [1]	composite z-score [2]	composite z-score [3]	z-score [4]	composite z-score [5]	composite z-score [6]	composite z-score [7]	composite z-score [8]	composite z-score [9]	composite z-score [10]	composite z-score [11]	z-score [12]	composite z-score [13]	composite z-score [14]	composite z-score [15]	composite z-score [16]	composite z-score [17]	composite z-score [18]	composite z-score [19]	composite z-score [20]
COc1cc(CO)cc(I)c1O[C@H]1C=C(C(=O)NCCO)C[C@@H](N(CCc2cccc(F)c2)C(=O)CCC2CCCC2)[C@@H]1O	1.1	0.0556	0.252	-1.37 (inactive)	1.54	1.01	-0.261	0.716	0.897	0.733	1.43	-4.65	0.195	2.15	2.16	0.277	0.0952	-0.144	2.99	-0.242
O=C(NCCN1CCOCC1)[C@@H]1c2ccccc2C(=O)N(Cc2cc(F)cc(C(F)(F)F)c2)[C@H]1c1ccc(CO)cc1	1.07	-0.469	0.776	0.284 (inactive)	0.07	-0.202	-0.651	-0.217	-1.14	-0.333	1.44	-1.33	-1.61	-0.346	0.0296	-0.124	-0.214	-0.0949	0.812	-0.444
C=CCN1C(=O)[C@@]2(O[C@@H](CCO)[C@H]([Si](C)(C)c3ccc(OC)cc3)[C@H]2C)c2cc(NC(C)=O)ccc21	0.463	-0.155	-0.255	-1.17 (inactive)	1.08	1.16	0.363	1.44	1.29	0.314	0.128	-3.7	1.45	0.793	0.509	0.0136	-0.0769	-0.234	1.14	0.71
C=CCN1C(=O)[C@]2(Cc3ccccc31)N=C(c1ccc(OCCCO)cc1)O[C@@H]2c1ccccc1	0.733	0.779	0.922	0.105 (inactive)	1.43	0.881	-0.0128	0.439	0.998	1.27	1.41	-2.74	0.319	0.731	-0.313	0.219	-0.108	0.431	1.75	0.152
O=C1OCC=C[C@H]2OC34C=CCN(c5ccc6ccccc6c5)C(=O)[C@H]3N(CCO)C(=O)[C@@H]4[C@@H]12 (stereo not given in full)	1.07	0.134	0.947	-0.461 (inactive)	-0.455	-0.657	-1.49	-1.33	-2.42	0.589	-0.589	-0.727	-1.99	-0.245	0.716	-0.152	0.191	0.0721	-0.831	-0.74
C[N+](C)(C)CCCC[C@@H]1NC(=O)[C@@H]2C[C@H](C(=O)NCCCCCCNC(=O)CS)[C@H](c3cccc(OCCO)c3)N2C1=O	1.58	-0.209	0.111	-0.451 (inactive)	0.0947	-0.755	-1.01	-0.0324	0.383	0.439	-0.568	-0.154	0.382	-0.485	-0.467	-0.233	-0.0553	-0.331	0.567	2.15
C=CC[C@@]1(C(=O)OC)N=C(c2ccc(OCCCO)cc2)O[C@@H]1c1ccccc1CN=[N+]=[N-]	1.55	-0.0877	0.892	-1.54 (inactive)	-0.216	-0.215	-0.328	0.201	-0.231	1.15	1.14	-2.02	-0.0045	-0.517	-0.896	-0.144	-0.0553	-0.24	0.798	0.389
[N-]=[N+]=Nc1ccccc1[C@@H]1OC(c2ccc(OCCCO)cc2)=N[C@]1(CCS(=O)(=O)c1ccccc1)C(=O)N1CCCCC1	1.39	1.63	1.41	-0.261 (inactive)	1.05	0.85	0.098	0.811	-0.423	1.36	1.22	0.0018	-0.175	2.16	1.26	0.129	0.408	0.755	1.79	3.01
C=CCN1Cc2ccccc2C[C@]2(N=C(c3ccc(OCCCO)cc3)O[C@@H]2c2ccccc2)C1=O	0.761	-0.0119	0.311	-1.44 (inactive)	1.08	1.29	0.734	1.25	0.838	1.31	1.18	-2.51	0.915	0.054	-0.83	-0.006	-0.0119	0.838	2.68	1.03
C=CCC(OC(C)=O)[C@@H]1[C@@H](N(Cc2cc3ccccc3o2)C(=O)c2cccc3ccccc23)c2cc(OCCCO)ccc2N1C(=O)Cc1ccc2ccccc2c1 (stereo not given in full)	0.53	0.224	0.471	-0.904 (inactive)	0.0259	-0.925	-0.221	0.0969	-0.0207	1.02	0.0073	-0.751	-0.31	0.191	0.223	-0.124	0.0711	-0.366	-0.089	0.474
COCCOC(=O)N1C(=O)[C@@]2(c3cc(C#CC4=CCCCC4)ccc31)[C@H](c1ccc(OCCO)cc1)N1[C@H](c3ccccc3)[C@H](c3ccccc3)OC(=O)[C@H]1[C@@H]2C(=O)Nc1nc2ccccc2s1	0.581	0.0643	0.153	-0.831 (inactive)	1.08	1.29	0.287	1.12	0.521	0.462	1.23	-1.87	0.172	1.57	-0.386	-0.001	0.275	-0.45	0.993	0.656
